Results as given in PubChem BioAssay AID1159580 (chemical genetic matrix, 2015).
In all, about 5,500 compounds went through this assay and about 2,000 (36%) were called active. Not shown: some 18% with an inconclusive outcome. Cut-off read from the data, not from the text of the source: active = normalized growth mostly below about 0.91 (no sharp cut-off); inconclusive = no clear call, values can overlap the other calls; inactive = mostly above about 0.92. The list shows a part of the results.

Assay: chemical genetic growth profiling, strain panel (AID 1159580);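 note: tested at 20 µM; growth read once vehicle control cultures reached saturation at 30 °C; 1 = growth at the plate median or of vehicle wells; lower values mean less growth of the strain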
Conditions: growth OD
[1] = S. cerevisiae deletion strains, locus YDL101C, strain DUN1, hits give low values
[2] = S. cerevisiae deletion strains, locus YHR030C, strain SLT2, hits give low values

Measured: normalized growth

COc1ccc(CCNC(=S)Nc2cccc(C(F)(F)F)c2)cc1OC
inactive: S. cerevisiae deletion strains, locus YAL013W, strain DEP1, hits give low values 0.997 | S. cerevisiae deletion strains, locus YBR229C, strain ROT2, hits give low values 0.995 | [1] 0.999 | S. cerevisiae deletion strains, locus YDR150W, strain NUM1, hits give low values 0.957 | S. cerevisiae deletion strains, locus YEL061C, strain CIN8, hits give low values 1.02 | S. cerevisiae deletion strains, locus YGR078C, strain PAC10, hits give low values 0.971 | [2] 0.9 | S. cerevisiae deletion strains, locus YHR087W, strain rtc3, hits give low values 1.03 | S. cerevisiae deletion strains, locus YJL187C, strain SWE1, hits give low values 1.01 | S. cerevisiae deletion strains, locus YJR043C, strain POL32, hits give low values 0.968 | S. cerevisiae deletion strains, locus YJR075W, strain HOC1, hits give low values 0.981 | S. cerevisiae deletion strains, locus YLR039C, strain RIC1, hits give low values 0.837 | S. cerevisiae deletion strains, locus YLR058C, strain SHM2 (second series), hits give low values 1.01 | S. cerevisiae deletion strains, locus YLR085C, strain ARP6, hits give low values 0.962 | S. cerevisiae deletion strains, locus YLR262C, strain YPT6, hits give low values 0.831 | S. cerevisiae deletion strains, locus YML094W, strain GIM5, hits give low values 0.968 | S. cerevisiae deletion strains, locus YMR219W, strain ESC1, hits give low values 1 | S. cerevisiae deletion strains, locus YMR263W, strain SAP30, hits give low values 0.981 | S. cerevisiae deletion strains, locus YNL128W, strain TEP1, hits give low values 0.987 | S. cerevisiae deletion strains, locus YNL153C, strain GIM3, hits give low values 0.969 | S. cerevisiae deletion strains, locus YNL298W, strain CLA4 (second series), hits give low values 1 | S. cerevisiae deletion strains, locus YNL322C, strain KRE1, hits give low values 0.996 | S. cerevisiae deletion strains, locus YNR030W, strain Alg12, hits give low values 1 | S. cerevisiae deletion strains, locus YOL006C, strain TOP1, hits give low values 0.964 | S. cerevisiae deletion strains, locus YPL055C, strain LGE1, hits give low values 1 | S. cerevisiae deletion strains, locus YPL241C, strain CIN2, hits give low values 0.969 | S. cerevisiae deletion strains, locus YPR135W, strain CTF4, hits give low values 0.895 | S. cerevisiae strains, strain wild type, hits give low values 0.982

O=C(NC(=S)Nc1cccc(C(F)(F)F)c1)c1ccc2nonc2c1
inactive: S. cerevisiae deletion strains, locus YAR019C, strain CDC15, hits give low values 0.956 | S. cerevisiae deletion strains, locus YBL105C, strain PKC1, hits give low values 0.968 | S. cerevisiae deletion strains, locus YBR135W, strain CKS1, hits give low values 0.93 | S. cerevisiae deletion strains, locus YBR136W, strain MEC1, hits give low values 0.952 | S. cerevisiae deletion strains, locus YBR160W, strain CDC28, hits give low values 0.96 | S. cerevisiae deletion strains, locus YDL017W, strain CDC7, hits give low values 0.96 | S. cerevisiae deletion strains, locus YDL028C, strain MPS1, hits give low values 0.952 | [1] 0.957 | S. cerevisiae deletion strains, locus YDL108W, strain KIN28, hits give low values 0.957 | S. cerevisiae deletion strains, locus YDL132W, strain cdc53, hits give low values 0.967 | S. cerevisiae deletion strains, locus YDL214C, strain PRR2, hits give low values 0.973 | S. cerevisiae deletion strains, locus YDR052C, strain DBF4, hits give low values 0.978 | S. cerevisiae deletion strains, locus YDR054C, strain cdc34, hits give low values 0.94 | S. cerevisiae deletion strains, locus YDR226W, strain ADK1, hits give low values 0.957 | S. cerevisiae deletion strains, locus YDR477W, strain SNF1, hits give low values 0.896 | S. cerevisiae deletion strains, locus YER123W, strain YCK3, hits give low values 0.971 | S. cerevisiae deletion strains, locus YER133W, strain GLC7, hits give low values 0.95 | S. cerevisiae deletion strains, locus YFL009W, strain cdc4, hits give low values 0.944 | S. cerevisiae deletion strains, locus YFL029C, strain CAK1, hits give low values 0.961 | S. cerevisiae deletion strains, locus YFR003C, strain YPI1, hits give low values 0.96 | S. cerevisiae deletion strains, locus YFR019W, strain FAB1, hits give low values 1 | S. cerevisiae deletion strains, locus YFR028C, strain CDC14, hits give low values 0.944 | S. cerevisiae deletion strains, locus YGR040W, strain KSS1, hits give low values 0.907 | S. cerevisiae deletion strains, locus YGR052W, strain FMP48, hits give low values 1.04 | S. cerevisiae deletion strains, locus YGR092W, strain DBF2, hits give low values 0.989 | S. cerevisiae deletion strains, locus YHR079C, strain IRE1, hits give low values 0.949 | S. cerevisiae deletion strains, locus YHR082C, strain KSP1, hits give low values 0.912 | S. cerevisiae deletion strains, locus YHR205W, strain SCH9, hits give low values 0.907 | S. cerevisiae deletion strains, locus YIL147C, strain SLN1, hits give low values 0.952 | S. cerevisiae deletion strains, locus YJL095W, strain BCK1, hits give low values 0.778 | S. cerevisiae deletion strains, locus YJL128C, strain PBS2, hits give low values 0.978 | S. cerevisiae deletion strains, locus YJL157C, strain FAR1, hits give low values 0.974 | S. cerevisiae deletion strains, locus YJR016C, strain ILV3, hits give low values 0.93 | S. cerevisiae deletion strains, locus YJR066W, strain TOR1 (second series), hits give low values 0.938 | S. cerevisiae deletion strains, locus YJR066W, strain TOR1, hits give low values 0.838 | S. cerevisiae deletion strains, locus YKL048C, strain ELM1, hits give low values 0.968 | S. cerevisiae deletion strains, locus YKL067W, strain YNK1, hits give low values 0.979 | S. cerevisiae deletion strains, locus YKL101W, strain HSL1, hits give low values 0.956 | S. cerevisiae deletion strains, locus YKL193C, strain SDS22, hits give low values 0.953 | S. cerevisiae deletion strains, locus YKL203C, strain TOR2, hits give low values 0.972 | S. cerevisiae deletion strains, locus YLR133W, strain CKI1, hits give low values 0.966 | S. cerevisiae deletion strains, locus YLR403W, strain SFP1, hits give low values 0.968 | S. cerevisiae deletion strains, locus YML070W, strain DAK1, hits give low values 0.953 | S. cerevisiae deletion strains, locus YMR001C, strain CDC5, hits give low values 0.957 | S. cerevisiae deletion strains, locus YMR205C, strain PFK2 (second series), hits give low values 0.959 | S. cerevisiae deletion strains, locus YMR277W, strain FCP1, hits give low values 0.953 | S. cerevisiae deletion strains, locus YNL006W, strain LST8, hits give low values 0.961 | S. cerevisiae deletion strains, locus YNL020C, strain ARK1, hits give low values 0.962 | S. cerevisiae deletion strains, locus YNL161W, strain CBK1, hits give low values 0.954 | S. cerevisiae deletion strains, locus YNL183C, strain NPR1, hits give low values 0.852 | S. cerevisiae deletion strains, locus YNL207W, strain RIO2, hits give low values 0.962 | S. cerevisiae deletion strains, locus YNL222W, strain SSU72, hits give low values 0.947 | S. cerevisiae deletion strains, locus YNL307C, strain MCK1 (second series), hits give low values 0.974 | S. cerevisiae deletion strains, locus YOL078W, strain AVO1, hits give low values 0.953 | S. cerevisiae deletion strains, locus YOL136C, strain PFK27, hits give low values 0.991 | S. cerevisiae deletion strains, locus YOR061W, strain CKA2, hits give low values 0.967 | S. cerevisiae deletion strains, locus YOR119C, strain RIO1, hits give low values 1.02 | S. cerevisiae deletion strains, locus YOR231W, strain MKK1, hits give low values 0.863 | S. cerevisiae deletion strains, locus YOR329C, strain SCD5, hits give low values 0.969 | S. cerevisiae deletion strains, locus YPL031C, strain PHO85, hits give low values 0.912 | S. cerevisiae deletion strains, locus YPL153C, strain RAD53, hits give low values 0.905 | S. cerevisiae deletion strains, locus YPL204W, strain HRR25, hits give low values 0.936 | S. cerevisiae deletion strains, locus YPL209C, strain IPL1, hits give low values 0.945 | S. cerevisiae deletion strains, locus YPR025C, strain CCL1, hits give low values 0.951 | S. cerevisiae deletion strains, locus YPR106W, strain ISR1, hits give low values 0.973 | S. cerevisiae deletion strains, locus YPR111W, strain DBF20, hits give low values 0.936 | S. cerevisiae deletion strains, strain NNK1, hits give low values 0.954 | S. cerevisiae deletion strains, strain TSCII, hits give low values 0.939
active: [2] 0.774 | S. cerevisiae deletion strains, locus YLR113W, strain HOG1, hits give low values 0.713 | S. cerevisiae deletion strains, locus YPL256C, strain CLN2, hits give low values 0.831
